Compound activity deposited in PubChem by Broad Institute.
BL2 CD40 inh = CD40 pathway inhibition in BL2 cells | BL2 NF-kB luciferase reporter, CD40L-induced, 4 h | inhibition, % at 10 µM | actives 0.94% (n = 83,000) | AID 1053188;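 active means mean inhibition of at least 50% with a set share of replicates also reaching that level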;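 further: 0% = neutral control wells and 100% = IKK inhibitor VII at 50 µM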
Starred values were filed as active, the others as inactive; [ ] = remark or other dose. The sample as a whole holds a higher share of hits than the screen did.

SMILES	BL2 CD40 inh
CN1[C@@H](CO)[C@@H]2c3ccccc3NC[C@@H]21	-11[25 µM]
c1cc(-c2ccc(C3[C@H]4CNC[C@@H]3N4CC3CC3)cc2)ccn1 (stereo not given in full)	-5
CC(C)C1(NC(=O)C2CC3c4cccc5[nH]cc(c45)CC3N(C)C2)OC2(O)C3CCCN3C(=O)C(Cc3ccccc3)N2C1=O (stereo not given)	1[25 µM]
O=C1CNC[C@H]2[C@@H](c3ccc(Br)cc3)[C@H](CO)N12	-3[25 µM]
C=CCN1CCC23c4c5ccc(O)c4OC2C(=O)CCC3(O)C1C5 (stereo not given)	-4[25 µM]
COc1ccc2[nH]c3c(c2c1)CCN=C3C	58*
N#Cc1ccc(-c2ccc([C@H]3[C@@H](CO)N4CCCCN(C(=O)Cc5ccccc5)C[C@@H]34)cc2)cc1	17[25 µM]
O=C(C1CC1)N1C[C@@H]2N[C@H](C1)C2c1ccc(-c2cncnc2)cc1 (stereo not given in full)	-1
CN1[C@H](CO)[C@H]2c3ccccc3NC[C@H]21	-9[25 µM]
COC(=O)[C@@H]1[C@@H](CO)[C@@H]2Cn3c(ccc(C4=CCCC4)c3=O)[C@H]1N2C(=O)CC1CC1	0[25 µM]
CC(=O)N1C[C@@H]2C(c3ccc(Br)cc3)[C@H](C1)N2CC1CC1 (stereo not given in full)	7
CCCN1[C@@H]2c3ccc(-c4cccc(OC)c4)c(=O)n3C[C@H]1[C@H](CO)[C@H]2C(=O)OC	-11[25 µM]
CC(C)NC(=O)N1CC2C(c3ccccc3)C(C1)N2C (stereo not given)	0
CS(=O)(=O)N1C[C@@H]2C(c3ccc(Br)cc3)[C@H](C1)N2CC1CC1 (stereo not given in full)	3
OC[C@H]1Nc2ccc(C#Cc3cccnc3)cc2[C@H]2NCC[C@H]21	1[25 µM]
CN1[C@@H]2CN(CC(F)(F)F)C[C@H]1C2c1ccc(Br)cc1 (stereo not given in full)	13
O=C(Cc1ccccn1)N1CCCCN2[C@H](CO)[C@H](c3ccc(-c4ccccc4F)cc3)[C@@H]2C1	27[25 µM]
O=C(Cc1cccnc1)N1CCCCN2[C@H](CO)[C@H](c3ccc(C#CC4(O)CCCC4)cc3)[C@H]2C1	6[25 µM]
CC(C)NC(=O)N1C[C@@H]2C(c3ccc(Br)cc3)[C@H](C1)N2CC1CC1 (stereo not given in full)	18
N#Cc1ccc(-c2ccc([C@@H]3[C@H]4CN(C(=O)Cc5ccccc5)CCCCN4[C@H]3CO)cc2)cc1	2[25 µM]
CC12CCC3C(CCC4(O)CC(O)CCC34C=O)C1(O)CCC2C1=CC(=O)OC1 (stereo not given)	75*
COC(=O)[C@H]1[C@H](CO)[C@H]2Cn3c(ccc(-c4cccc(C(=O)N(C)C)c4)c3=O)[C@@H]1N2CC1CC1	-2[25 µM]
Cc1ccc(OC(=O)N(C)C[C@H]2OCc3ccccc3-c3c(n(C)c4ccccc34)C(=O)N([C@@H](C)CO)C[C@H]2C)cc1	12[25 µM]
NC(=O)c1c(Br)n(C2OC(CO)C(O)C2O)c2ncnc(N)c12 (stereo not given)	56*
